PubChem BioAssay (NCATS)
Inconclusive results are not listed. The list shows a part of the results. Active and inactive are the calls of the source. Calls follow the shape of the dose curve; as a rule, active = well fitted curve in the direction sought with a large enough effect; inconclusive = small, poorly fitted or top-dose-only effect, or another doubt; inactive = no such curve, though single readings can be large; an effect the other way counts as inactive or inconclusive.

Biological target: Vitamin D3 receptor (Homo sapiens) (UniProt P11473)
Assay: qHTS for Inhibitors of the vitamin D receptor (VDR): Hit Validation in Primary Screen (AID 602199)
Details: VDR-coactivator inhibition assay, qHTS confirmation
Summary of the method: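 Fluorescence polarization assay of VDR binding to Alexa 647-labelled SRC2-3 coactivator peptide: 800nM VDR with 5uM LG19078 agonist, compounds, 2 h at room temperature, read Ex 620 nm/Em 688 nm.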
Potency is read from the fitted curve at half-maximal effect.

Sequence of Vitamin D3 receptor (Homo sapiens) (P11473 whole entry, looked up): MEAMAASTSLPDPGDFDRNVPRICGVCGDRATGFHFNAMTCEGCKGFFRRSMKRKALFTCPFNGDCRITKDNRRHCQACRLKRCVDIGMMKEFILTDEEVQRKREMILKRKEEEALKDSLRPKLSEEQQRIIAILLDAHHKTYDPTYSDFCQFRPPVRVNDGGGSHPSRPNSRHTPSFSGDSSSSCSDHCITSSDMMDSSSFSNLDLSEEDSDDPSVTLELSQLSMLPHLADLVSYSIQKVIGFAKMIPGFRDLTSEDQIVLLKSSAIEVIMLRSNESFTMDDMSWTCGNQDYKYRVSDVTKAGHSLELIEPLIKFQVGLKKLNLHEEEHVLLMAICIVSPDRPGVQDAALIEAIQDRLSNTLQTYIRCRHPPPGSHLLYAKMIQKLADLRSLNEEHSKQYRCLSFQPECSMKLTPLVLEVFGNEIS

SMILES	Potency
COC(=O)/C=C\C(=O)Nc1cccc([N+](=O)[O-])c1	5.32 µM (active)
O=c1cc(CO)oc(C(Nc2cccc(C(F)(F)F)c2)c2ccccn2)c1O (centres undefined)	16.8 µM (active)
CC(=O)N1CC[n+]2c(-c3ccc([N+](=O)[O-])cc3)csc21	10 µM (active)
O=C(Nc1ccccc1)c1nnsc1S(=O)(=O)c1ccc(Cl)cc1	16.8 µM (active)
O=c1[nH]c2ccccc2n2c(-c3ccccc3)nnc12	9.47 µM (active)
CN(C)N=Nc1ccc2nc[nH]c2c1	10.6 µM (active)
CC(=O)N(C1=C(Cl)C(=O)c2ccccc2C1=O)c1ccc(C(=O)O)cc1	7.94 µM (active)

Test system: not listed separately
Assay: qHTS for Inhibitors of the vitamin D receptor (VDR): Hit Validation using a Texas Red Assay (AID 602201)
Details: VDR coregulator binding, Texas Red fluorescence polarization, agonist-bound VDR ligand-binding domain; series mostly up to 57.1 µM
Summary of the method: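 Fluorescence polarization (Ex 595/Em 615 nm) of Texas Red (7 nM) with 1.5 uM VDR-LBD and LG19078 (final concentrations). Compounds were incubated for 2 hours at room temperature.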

SMILES	Potency
COc1cccc(C(=O)Oc2ccccc2/C=C\C(=O)c2cc3ccccc3o2)c1	3.16 µM (active)
Cc1sc(C(C2C(=O)CC(C)(C)CC2=O)C2C(=O)CC(C)(C)CC2=O)cc1[N+](=O)[O-]	7.94 µM (active)
c1ccc(CCc2nn3c(Cn4cnc5ccccc54)nnc3s2)cc1	28.2 µM (active)
CCOC(=O)c1c(C2COc3ccccc3O2)csc1NC(=O)c1ccco1 (centres undefined)	3.55 µM (active)
CN1CCN(C(c2ccc(Br)cc2)c2cc(Cl)c3cccnc3c2O)CC1 (centres undefined)	28.2 µM (active)
O=C(c1cccs1)c1no[n+]([O-])c1C(=O)c1cccs1	3.55 µM (active)
Oc1ccc(N=C/C=C/c2cccc(Br)c2)cc1-c1nc2ccccc2s1	15.8 µM (active)
O=C(/C=C/c1ccnc2ccccc12)c1cccs1	28.2 µM (active)
Cc1nc2ccc(N=NN(C)C)cc2[nH]1	inactive
O=c1cc(CO)oc(C(Nc2cccc(C(F)(F)F)c2)c2ccccn2)c1O (centres undefined)	inactive
COC(=O)c1cc(=O)n(Cc2ccco2)c(=Nc2ccc(F)c(Cl)c2)s1	10 µM (active)
CC(=O)Nc1cccc(C(=O)/C=C/c2ccc(Br)cc2)c1	5.62 µM (active)
Cc1cc(Br)cc2c1N(Cc1ccccc1OC(C)C)C(=O)C2=O	11.2 µM (active)
CCOC(=O)CS(=O)(=O)c1nc(-c2ccccc2)cc(C(F)(F)F)n1	inactive
CC(=O)N1CC[n+]2c(-c3ccc([N+](=O)[O-])cc3)csc21	7.08 µM (active)
CC(=O)N(C(C)=O)N1C(=O)C2C3c4ccccc4C(c4ccccc43)C2C1=O (centres undefined)	inactive
Cc1ccc(S(=O)(=O)Oc2ccc(/C=C3\C(=N)N4N=C(S(C)(=O)=O)SC4=NC3=O)cc2)cc1	inactive
COCCN(CC(=O)NC1CCCCC1)C(=O)/C=C/C(=O)c1ccc(OC)cc1O	inactive
CN(C)N=Nc1ccc2nc[nH]c2c1	inactive

SMILES	Potency
CCOC(=O)c1c(-c2ccccc2)csc1NC(=O)c1nc(S(=O)(=O)CC)ncc1Cl	3.55 µM (active)
Cc1nc2c3cc(F)ccc3n(Cc3ccccc3)c2s1	inactive
CCOC(=O)c1ccc(S(=O)(=O)Nc2cc(S(=O)(=O)N3CCOCC3)ccc2O)cc1	inactive
CCCc1nnc(NC(=O)c2nc(S(=O)(=O)Cc3cccc(C)c3)ncc2Cl)s1	inactive
CC(=O)N(C1=C(Cl)C(=O)c2ccccc2C1=O)c1ccc(C(=O)O)cc1	3.55 µM (active)
CC(C)(C)C1C/C(=C/c2ccccn2)C(=O)/C(=C/c2ccccn2)C1 (centres undefined)	3.16 µM (active)
COc1ccc(/C=C2/C(=O)N(c3ccccc3)N=C2C)cc1Br	inactive
CCOc1cc(/C=C2/C(=O)ON=C2C)cc(Br)c1O	inactive
O=C1/C(=C/c2cccc([N+](=O)[O-])c2)CCc2ccccc21	31.6 µM (active)
Nc1nc(-c2cccc(F)c2)cs1	inactive
CCC(=O)Nc1cccc(C(=O)/C=C/c2cc(Br)ccc2OC)c1	28.2 µM (active)
COC(=O)c1ccccc1NC(=O)c1nc(S(=O)(=O)Cc2ccccc2)ncc1Cl	3.16 µM (active)
Cc1ccc(C=Nc2ccc(N(C)C)cc2)o1	20 µM (active)
O=C(/C=C/c1cccc([N+](=O)[O-])c1)c1cccs1	14.1 µM (active)
O=c1nc(/C=C/c2cc([N+](=O)[O-])ccc2Cl)cc(C(F)(F)F)[nH]1	3.55 µM (active)
Cc1cccc(CS(=O)(=O)c2ncc(Cl)c(C(=O)NCc3ccccc3)n2)c1	inactive
CCn1c(CSc2nnc(-c3ccncc3)n2CCOC)nc2cc(C(=O)O)ccc21	15.8 µM (active)
CC(C)(C)c1nnc(NS(=O)(=O)c2ccc([N+](=O)[O-])cc2)s1	25.1 µM (active)
